According to the supplement of paper PMC4466140:

What was measured:
Experiment in all cases: SPOT peptide array binding signal intensity (averaged, normalized) (arbitrary units (background-subtracted, floor 0; scale differs between SH3 domains)); higher = stronger binding of the SH3 domain to the peptide
[1] = target: CaNbp2
How it was run: (§1)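 The binding signal is the normalized, background-subtracted spot intensity averaged over replicates; its arbitrary units differ between domains. It was obtained by incubating 10 μg/ml GST-fused SH3 domains from four yeast species overnight at 4°C in TBS-based blocking buffer on cellulose membranes with synthetic 15-mer peptides, cysteines replaced by serines, then detecting with anti-GST antibody, HRP anti-mouse secondary and luminol.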

[2] = target: CaRvs167
How it was run: as §1

[3] = target: CaRvs167-3
How it was run: as §1

[4] = target: CaSho1
How it was run: as §1

[5] = target: CaSla1-D1-D2
How it was run: as §1

[6] = target: CaSla1-D3
How it was run: as §1

[7] = target: ScAbp1
How it was run: as §1

[8] = target: ScBbc1
How it was run: as §1

[9] = target: ScBem1-D1
How it was run: as §1

[10] = target: ScBzz1-D1
How it was run: as §1

[11] = target: ScBzz1-D2
How it was run: as §1

[12] = target: ScCyk3
How it was run: as §1

[13] = target: ScFus1
How it was run: as §1

[14] = target: ScHof1
How it was run: as §1

[15] = target: ScHse1
How it was run: as §1

[16] = target: ScLsb1
How it was run: as §1

[17] = target: ScLsb2
How it was run: as §1

[18] = target: ScLsb3
How it was run: as §1

[19] = target: ScLsb4
How it was run: as §1

[20] = target: ScMyo3
How it was run: as §1

[21] = target: ScMyo5
How it was run: as §1

[22] = target: ScNbp2
How it was run: as §1

[23] = target: ScPex13
How it was run: as §1

[24] = target: ScRvs167
How it was run: as §1

[25] = target: ScSho1
How it was run: as §1

[26] = target: ScSla1-D1-D2
How it was run: as §1

[27] = target: ScSla1-D3
How it was run: as §1

[28] = target: SpAbp1-D1
How it was run: as §1

[29] = target: SpBbc1
How it was run: as §1

[30] = target: SpBzz1-D1
How it was run: as §1

[31] = target: SpBzz1-D2
How it was run: as §1

[32] = target: SpCyk3
How it was run: as §1

[33] = target: SpHof1
How it was run: as §1

[34] = target: SpHof1-2
How it was run: as §1

[35] = target: SpHof1-3
How it was run: as §1

[36] = target: SpHse1
How it was run: as §1

[37] = target: SpLsb1
How it was run: as §1

[38] = target: SpLsb4
How it was run: as §1

[39] = target: SpMyo1
How it was run: as §1

[40] = target: SpNbp2
How it was run: as §1

[41] = target: SpPex13
How it was run: as §1

[42] = target: SpRvs167
How it was run: as §1

[43] = target: SpSla1-D1-D2
How it was run: as §1

[44] = target: SpSla1-D3
How it was run: as §1

[45] = target: AgAbp1
How it was run: as §1

[46] = target: AgBbc1
How it was run: as §1

[47] = target: AgBem1-D1
How it was run: as §1

[48] = target: AgBzz1-D1
How it was run: as §1

[49] = target: AgBzz1-D2
How it was run: as §1

[50] = target: AgCyk3
How it was run: as §1

[51] = target: AgFus1
How it was run: as §1

[52] = target: AgHof1
How it was run: as §1

[53] = target: AgHse1
How it was run: as §1

[54] = target: AgLsb1
How it was run: as §1

[55] = target: AgLsb4
How it was run: as §1

[56] = target: AgMyo5
How it was run: as §1

[57] = target: AgNbp2
How it was run: as §1

[58] = target: AgRvs167
How it was run: as §1

[59] = target: AgSho1
How it was run: as §1

[60] = target: AgSla1-D1-D2
How it was run: as §1

[61] = target: AgSla1-D3
How it was run: as §1

[62] = target: CaAbp1-D1
How it was run: as §1

[63] = target: CaAbp1-D2
How it was run: as §1

[64] = target: CaBbc1
How it was run: as §1

[65] = target: CaBem1-D1
How it was run: as §1

[66] = target: CaBzz1-D1
How it was run: as §1

[67] = target: CaBzz1-D2
How it was run: as §1

[68] = target: CaCyk3
How it was run: as §1

[69] = target: CaFus1
How it was run: as §1

[70] = target: CaHof1
How it was run: as §1

[71] = target: CaHse1
How it was run: as §1

[72] = target: CaLsb1
How it was run: as §1

[73] = target: CaLsb4
How it was run: as §1

[74] = target: CaMyo5
How it was run: as §1

B1: unnamed (peptide)
chain: PPIPIVPSSPAPPLP
SPOT peptide array binding signal intensity [1]: 47.5
SPOT peptide array binding signal intensity [2]: ≤ 0
SPOT peptide array binding signal intensity [3]: ≤ 0
SPOT peptide array binding signal intensity [4]: ≤ 0
SPOT peptide array binding signal intensity [5]: ≤ 0
SPOT peptide array binding signal intensity [6]: ≤ 0
SPOT peptide array binding signal intensity [7]: ≤ 0
SPOT peptide array binding signal intensity [8]: ≤ 0
SPOT peptide array binding signal intensity [9]: ≤ 0
SPOT peptide array binding signal intensity [10]: ≤ 0
SPOT peptide array binding signal intensity [11]: ≤ 0
SPOT peptide array binding signal intensity [12]: ≤ 0
SPOT peptide array binding signal intensity [13]: ≤ 0
SPOT peptide array binding signal intensity [14]: 1.5
SPOT peptide array binding signal intensity [15]: ≤ 0
SPOT peptide array binding signal intensity [16]: ≤ 0
SPOT peptide array binding signal intensity [17]: ≤ 0
SPOT peptide array binding signal intensity [18]: ≤ 0
SPOT peptide array binding signal intensity [19]: ≤ 0
SPOT peptide array binding signal intensity [20]: 2260
SPOT peptide array binding signal intensity [21]: 1940
SPOT peptide array binding signal intensity [22]: ≤ 0
SPOT peptide array binding signal intensity [23]: ≤ 0
SPOT peptide array binding signal intensity [24]: ≤ 0
SPOT peptide array binding signal intensity [25]: ≤ 0
SPOT peptide array binding signal intensity [26]: ≤ 0
SPOT peptide array binding signal intensity [27]: 0.25
SPOT peptide array binding signal intensity [28]: ≤ 0
SPOT peptide array binding signal intensity [29]: 3.5
SPOT peptide array binding signal intensity [30]: ≤ 0
SPOT peptide array binding signal intensity [31]: ≤ 0
SPOT peptide array binding signal intensity [32]: ≤ 0
SPOT peptide array binding signal intensity [33]: ≤ 0
SPOT peptide array binding signal intensity [34]: ≤ 0
SPOT peptide array binding signal intensity [35]: ≤ 0
SPOT peptide array binding signal intensity [36]: 26.8
SPOT peptide array binding signal intensity [37]: ≤ 0
SPOT peptide array binding signal intensity [38]: ≤ 0
SPOT peptide array binding signal intensity [39]: 1080
SPOT peptide array binding signal intensity [40]: ≤ 0
SPOT peptide array binding signal intensity [41]: ≤ 0
SPOT peptide array binding signal intensity [42]: ≤ 0
SPOT peptide array binding signal intensity [43]: ≤ 0
SPOT peptide array binding signal intensity [44]: ≤ 0

B2: unnamed (peptide)
chain: HAPPLPPTAPPPPSL
SPOT peptide array binding signal intensity [45]: ≤ 0
SPOT peptide array binding signal intensity [46]: ≤ 0
SPOT peptide array binding signal intensity [47]: ≤ 0
SPOT peptide array binding signal intensity [48]: ≤ 0
SPOT peptide array binding signal intensity [49]: ≤ 0
SPOT peptide array binding signal intensity [50]: ≤ 0
SPOT peptide array binding signal intensity [51]: ≤ 0
SPOT peptide array binding signal intensity [52]: 26.5
SPOT peptide array binding signal intensity [53]: ≤ 0
SPOT peptide array binding signal intensity [54]: ≤ 0
SPOT peptide array binding signal intensity [55]: ≤ 0
SPOT peptide array binding signal intensity [56]: 2230
SPOT peptide array binding signal intensity [57]: ≤ 0
SPOT peptide array binding signal intensity [58]: ≤ 0
SPOT peptide array binding signal intensity [59]: ≤ 0
SPOT peptide array binding signal intensity [60]: ≤ 0
SPOT peptide array binding signal intensity [61]: ≤ 0
SPOT peptide array binding signal intensity [62]: ≤ 0
SPOT peptide array binding signal intensity [63]: 2
SPOT peptide array binding signal intensity [64]: ≤ 0
SPOT peptide array binding signal intensity [65]: ≤ 0
SPOT peptide array binding signal intensity [66]: 2
SPOT peptide array binding signal intensity [67]: 6
SPOT peptide array binding signal intensity [68]: ≤ 0
SPOT peptide array binding signal intensity [69]: ≤ 0
SPOT peptide array binding signal intensity [70]: ≤ 0
SPOT peptide array binding signal intensity [71]: 1.5
SPOT peptide array binding signal intensity [72]: ≤ 0
SPOT peptide array binding signal intensity [73]: ≤ 0
SPOT peptide array binding signal intensity [74]: 792
SPOT peptide array binding signal intensity [1]: ≤ 0
SPOT peptide array binding signal intensity [2]: ≤ 0
SPOT peptide array binding signal intensity [3]: ≤ 0
SPOT peptide array binding signal intensity [4]: ≤ 0
SPOT peptide array binding signal intensity [5]: ≤ 0
SPOT peptide array binding signal intensity [6]: ≤ 0
SPOT peptide array binding signal intensity [7]: ≤ 0
SPOT peptide array binding signal intensity [8]: ≤ 0
SPOT peptide array binding signal intensity [9]: ≤ 0
SPOT peptide array binding signal intensity [10]: ≤ 0
SPOT peptide array binding signal intensity [11]: ≤ 0
SPOT peptide array binding signal intensity [12]: ≤ 0
SPOT peptide array binding signal intensity [13]: ≤ 0
SPOT peptide array binding signal intensity [14]: 40.5
SPOT peptide array binding signal intensity [15]: ≤ 0
SPOT peptide array binding signal intensity [16]: ≤ 0
SPOT peptide array binding signal intensity [17]: ≤ 0
SPOT peptide array binding signal intensity [18]: ≤ 0
SPOT peptide array binding signal intensity [19]: ≤ 0
SPOT peptide array binding signal intensity [20]: 1750
SPOT peptide array binding signal intensity [21]: 2000
SPOT peptide array binding signal intensity [22]: ≤ 0
SPOT peptide array binding signal intensity [23]: ≤ 0
SPOT peptide array binding signal intensity [24]: ≤ 0
SPOT peptide array binding signal intensity [25]: ≤ 0
SPOT peptide array binding signal intensity [26]: ≤ 0
SPOT peptide array binding signal intensity [27]: 1.75
SPOT peptide array binding signal intensity [28]: ≤ 0
SPOT peptide array binding signal intensity [29]: 1.5
SPOT peptide array binding signal intensity [30]: 148
